Measurements published in article PMC7862700, “An all-to-all approach to the identification of sequence-specific readers for epigenetic DNA modifications on cytosine”.

How the values were obtained:
Test in all cases: DAPPL (digital affinity profiling via proximity ligation, sequencing); 10 mM Tris-HCl pH 7.5, 50 mM NaCl, 1 mM DTT, 4% glycerol, room temperature, 30 min; GST-TFs on glutathione beads, 16-mer random dsDNA library, 0.1% formaldehyde crosslink after washing; high values mean tight binding
FEV = target: T1, FEV (Homo sapiens, UniProt Q99581 1-238); conditions: protein: recombinant; tags: N-terminal GST; dsDNA, one strand shown
T1 sequence: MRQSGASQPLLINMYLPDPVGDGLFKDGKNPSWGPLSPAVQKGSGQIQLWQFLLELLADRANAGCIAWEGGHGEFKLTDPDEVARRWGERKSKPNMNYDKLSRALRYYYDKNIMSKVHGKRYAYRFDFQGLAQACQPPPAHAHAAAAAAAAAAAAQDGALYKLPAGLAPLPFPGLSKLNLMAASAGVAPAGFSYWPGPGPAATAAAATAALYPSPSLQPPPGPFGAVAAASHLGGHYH
Summary of the method: (§1)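 In yeast, human transcription factors were expressed with a GST fusion, then pulled down on glutathione beads and given DNA barcodes. Pooled with a tag-only sample, they were exposed to 200 nmole of a 16-mer random double-stranded DNA library (Tris/NaCl/DTT/glycerol buffer, room temperature, 30 min), washed, crosslinked with 0.1% formaldehyde, proximity-ligated using BsaI/T4 ligase for 1 h at 37 °C, PCR-amplified and read on an Illumina NextSeq500. Each hexamer's frequency of reads for a factor, divided by the matching frequency for the tag-only sample, gives the binding signal.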

ETV5 = ETV5 (Homo sapiens, UniProt P41161 1-510); conditions: protein: recombinant; tags: N-terminal GST; dsDNA, one strand shown
Sequence of ETV5 (P41161 whole entry): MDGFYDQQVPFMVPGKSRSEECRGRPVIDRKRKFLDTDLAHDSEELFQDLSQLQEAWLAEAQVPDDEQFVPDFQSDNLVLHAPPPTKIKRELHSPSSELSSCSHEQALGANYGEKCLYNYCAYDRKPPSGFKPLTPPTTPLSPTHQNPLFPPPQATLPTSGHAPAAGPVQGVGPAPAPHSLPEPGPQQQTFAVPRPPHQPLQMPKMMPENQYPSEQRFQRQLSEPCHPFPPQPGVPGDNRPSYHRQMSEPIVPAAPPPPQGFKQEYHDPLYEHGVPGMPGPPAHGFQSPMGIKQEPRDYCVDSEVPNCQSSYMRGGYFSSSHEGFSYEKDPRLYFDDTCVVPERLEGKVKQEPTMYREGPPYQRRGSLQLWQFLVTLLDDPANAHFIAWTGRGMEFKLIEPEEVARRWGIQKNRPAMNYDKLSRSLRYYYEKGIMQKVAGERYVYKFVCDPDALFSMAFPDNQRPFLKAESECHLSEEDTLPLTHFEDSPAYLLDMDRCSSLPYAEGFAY
Summary of the method: as §1

HSF1 = HSF1 (Homo sapiens, UniProt Q00613 1-529); conditions: protein: recombinant; tags: N-terminal GST; chain copies: 3; dsDNA, one strand shown
Sequence of HSF1 (Q00613 whole entry): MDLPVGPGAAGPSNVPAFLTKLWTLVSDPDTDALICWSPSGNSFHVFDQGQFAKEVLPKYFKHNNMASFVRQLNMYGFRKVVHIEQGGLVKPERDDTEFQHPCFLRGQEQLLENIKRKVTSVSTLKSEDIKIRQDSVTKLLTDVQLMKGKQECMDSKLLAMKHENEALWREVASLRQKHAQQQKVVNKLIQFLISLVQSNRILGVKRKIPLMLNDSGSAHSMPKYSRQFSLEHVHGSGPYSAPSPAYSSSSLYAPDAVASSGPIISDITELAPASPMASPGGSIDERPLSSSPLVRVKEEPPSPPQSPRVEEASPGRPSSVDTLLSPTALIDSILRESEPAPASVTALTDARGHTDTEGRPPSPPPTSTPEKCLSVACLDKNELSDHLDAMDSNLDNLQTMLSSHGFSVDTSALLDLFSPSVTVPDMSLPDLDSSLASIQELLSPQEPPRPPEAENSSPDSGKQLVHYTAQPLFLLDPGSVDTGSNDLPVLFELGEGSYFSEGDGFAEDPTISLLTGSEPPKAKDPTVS
Summary of the method: as §1

SPIC = target: T2, SPIC (Homo sapiens, UniProt Q8N5J4 1-248); conditions: protein: recombinant; tags: N-terminal GST; dsDNA, one strand shown
T2 sequence: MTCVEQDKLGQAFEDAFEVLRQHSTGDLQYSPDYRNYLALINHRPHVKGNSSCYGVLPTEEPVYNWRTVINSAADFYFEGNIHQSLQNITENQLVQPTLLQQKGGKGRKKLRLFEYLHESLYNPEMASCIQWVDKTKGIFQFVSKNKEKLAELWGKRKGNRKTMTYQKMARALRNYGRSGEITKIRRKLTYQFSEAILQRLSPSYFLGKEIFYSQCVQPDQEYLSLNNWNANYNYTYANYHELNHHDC
Summary of the method: as §1

ELF4 = ELF4 (Homo sapiens, UniProt Q99607 1-663); conditions: protein: recombinant; tags: N-terminal GST; dsDNA, one strand shown
Sequence of ELF4 (Q99607 whole entry): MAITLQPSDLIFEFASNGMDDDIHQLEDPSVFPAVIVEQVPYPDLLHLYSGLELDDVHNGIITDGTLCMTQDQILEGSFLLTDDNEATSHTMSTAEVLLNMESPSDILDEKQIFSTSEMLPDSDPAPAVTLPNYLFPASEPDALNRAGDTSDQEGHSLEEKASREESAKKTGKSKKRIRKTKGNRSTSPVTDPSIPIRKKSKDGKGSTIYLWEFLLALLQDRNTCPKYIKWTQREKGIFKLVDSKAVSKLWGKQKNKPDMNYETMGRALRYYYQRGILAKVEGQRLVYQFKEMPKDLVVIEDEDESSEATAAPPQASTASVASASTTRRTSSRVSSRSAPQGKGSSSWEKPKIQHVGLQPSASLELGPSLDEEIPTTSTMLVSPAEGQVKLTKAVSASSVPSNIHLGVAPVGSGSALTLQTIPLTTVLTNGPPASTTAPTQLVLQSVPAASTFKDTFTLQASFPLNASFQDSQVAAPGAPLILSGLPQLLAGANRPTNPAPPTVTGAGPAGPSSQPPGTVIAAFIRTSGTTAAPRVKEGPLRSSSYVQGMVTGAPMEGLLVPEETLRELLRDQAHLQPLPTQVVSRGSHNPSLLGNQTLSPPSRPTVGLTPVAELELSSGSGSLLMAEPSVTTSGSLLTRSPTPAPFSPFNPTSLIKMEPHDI
Summary of the method: as §1

ELK4 = target: T3, ELK4 (Homo sapiens, UniProt P28324-2 1-405); conditions: protein: recombinant; tags: N-terminal GST; dsDNA, one strand shown
T3 sequence: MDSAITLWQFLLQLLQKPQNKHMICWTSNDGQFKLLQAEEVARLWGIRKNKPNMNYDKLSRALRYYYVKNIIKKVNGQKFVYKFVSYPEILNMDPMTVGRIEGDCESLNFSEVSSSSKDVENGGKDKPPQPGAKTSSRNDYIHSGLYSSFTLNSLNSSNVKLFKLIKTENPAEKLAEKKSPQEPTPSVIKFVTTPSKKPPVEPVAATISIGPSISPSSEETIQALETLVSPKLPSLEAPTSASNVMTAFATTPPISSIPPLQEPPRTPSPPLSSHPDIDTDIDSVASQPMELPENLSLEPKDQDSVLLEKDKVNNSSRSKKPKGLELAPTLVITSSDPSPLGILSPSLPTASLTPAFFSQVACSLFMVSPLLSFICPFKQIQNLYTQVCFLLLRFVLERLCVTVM
Summary of the method: as §1

ETV2 = target: T4, ETV2 (Homo sapiens, UniProt O00321 1-342); conditions: protein: recombinant; tags: N-terminal GST; dsDNA, one strand shown
T4 sequence: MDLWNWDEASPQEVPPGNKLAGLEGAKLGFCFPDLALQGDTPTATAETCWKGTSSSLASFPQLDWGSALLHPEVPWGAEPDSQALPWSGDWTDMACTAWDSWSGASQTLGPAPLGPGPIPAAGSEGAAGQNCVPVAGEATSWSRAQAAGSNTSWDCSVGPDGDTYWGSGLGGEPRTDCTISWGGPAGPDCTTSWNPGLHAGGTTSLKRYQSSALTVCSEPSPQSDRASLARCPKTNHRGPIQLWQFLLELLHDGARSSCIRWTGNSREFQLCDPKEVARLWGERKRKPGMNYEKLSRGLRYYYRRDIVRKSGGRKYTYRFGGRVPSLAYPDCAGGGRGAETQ
Summary of the method: as §1

ELF3 = target: T5, ELF3 (Homo sapiens, UniProt P78545 1-371); conditions: protein: recombinant; tags: N-terminal GST; dsDNA, one strand shown
T5 sequence: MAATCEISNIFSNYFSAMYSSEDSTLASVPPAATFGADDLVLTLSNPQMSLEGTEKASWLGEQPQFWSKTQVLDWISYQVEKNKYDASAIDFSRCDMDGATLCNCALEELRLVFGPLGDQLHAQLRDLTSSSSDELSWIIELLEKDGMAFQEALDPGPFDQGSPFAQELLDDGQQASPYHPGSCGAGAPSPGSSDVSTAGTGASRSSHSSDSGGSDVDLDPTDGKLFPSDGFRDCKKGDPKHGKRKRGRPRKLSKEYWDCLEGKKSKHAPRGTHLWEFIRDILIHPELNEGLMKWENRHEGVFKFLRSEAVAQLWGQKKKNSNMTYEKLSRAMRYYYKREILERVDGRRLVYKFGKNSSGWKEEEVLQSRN
Summary of the method: as §1

ETV1 = ETV1 (Homo sapiens, UniProt P50549 1-477); conditions: protein: recombinant; tags: N-terminal GST; dsDNA, one strand shown
Sequence of ETV1 (P50549 whole entry): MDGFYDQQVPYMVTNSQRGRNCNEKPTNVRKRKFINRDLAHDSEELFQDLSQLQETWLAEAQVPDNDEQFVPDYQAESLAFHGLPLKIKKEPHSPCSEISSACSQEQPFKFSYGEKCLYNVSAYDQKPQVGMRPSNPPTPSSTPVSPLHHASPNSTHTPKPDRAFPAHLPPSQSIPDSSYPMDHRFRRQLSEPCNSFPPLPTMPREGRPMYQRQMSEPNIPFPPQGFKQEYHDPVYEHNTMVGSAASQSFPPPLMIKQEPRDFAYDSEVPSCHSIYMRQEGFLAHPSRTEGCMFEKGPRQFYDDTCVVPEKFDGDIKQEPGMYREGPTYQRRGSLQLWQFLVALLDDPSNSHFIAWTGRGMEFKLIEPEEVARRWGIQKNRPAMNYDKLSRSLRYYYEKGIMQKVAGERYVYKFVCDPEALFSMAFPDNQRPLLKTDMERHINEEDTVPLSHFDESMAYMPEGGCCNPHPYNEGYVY
Summary of the method: as §1

ERF = target: T6, ERF (Homo sapiens, UniProt P50548 1-548); conditions: protein: recombinant; tags: N-terminal GST; dsDNA, one strand shown
T6 sequence: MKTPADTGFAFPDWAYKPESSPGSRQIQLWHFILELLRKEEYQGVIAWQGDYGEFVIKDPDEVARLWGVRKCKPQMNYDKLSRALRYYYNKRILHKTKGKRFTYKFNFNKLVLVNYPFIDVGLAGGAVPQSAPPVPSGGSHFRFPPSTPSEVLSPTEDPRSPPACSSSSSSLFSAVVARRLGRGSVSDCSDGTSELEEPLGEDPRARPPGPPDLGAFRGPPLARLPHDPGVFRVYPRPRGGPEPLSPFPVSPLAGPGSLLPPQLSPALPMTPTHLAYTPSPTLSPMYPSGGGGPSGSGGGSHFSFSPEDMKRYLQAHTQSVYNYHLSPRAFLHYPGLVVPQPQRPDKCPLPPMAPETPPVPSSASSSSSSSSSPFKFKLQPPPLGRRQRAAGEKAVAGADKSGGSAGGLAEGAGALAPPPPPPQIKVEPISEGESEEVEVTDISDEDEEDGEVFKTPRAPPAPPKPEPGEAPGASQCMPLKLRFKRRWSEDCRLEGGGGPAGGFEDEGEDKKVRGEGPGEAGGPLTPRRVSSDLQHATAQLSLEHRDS
Summary of the method: as §1

ETV3L = target: T7, ETV3L (Homo sapiens, UniProt Q6ZN32 1-361); conditions: protein: recombinant; tags: N-terminal GST; dsDNA, one strand shown
T7 sequence: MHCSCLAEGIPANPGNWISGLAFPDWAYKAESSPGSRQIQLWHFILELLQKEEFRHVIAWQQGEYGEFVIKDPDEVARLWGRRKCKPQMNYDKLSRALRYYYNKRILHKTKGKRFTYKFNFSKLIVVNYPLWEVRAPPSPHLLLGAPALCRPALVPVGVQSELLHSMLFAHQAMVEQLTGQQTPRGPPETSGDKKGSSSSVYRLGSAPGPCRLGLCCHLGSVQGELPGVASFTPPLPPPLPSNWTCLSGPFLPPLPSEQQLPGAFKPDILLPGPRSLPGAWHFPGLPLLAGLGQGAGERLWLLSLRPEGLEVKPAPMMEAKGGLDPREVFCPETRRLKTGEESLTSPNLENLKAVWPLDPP
Summary of the method: as §1

ETS2 = target: T8, ETS2 (Homo sapiens, UniProt P15036 1-469); conditions: protein: recombinant; tags: N-terminal GST; dsDNA, one strand shown
T8 sequence: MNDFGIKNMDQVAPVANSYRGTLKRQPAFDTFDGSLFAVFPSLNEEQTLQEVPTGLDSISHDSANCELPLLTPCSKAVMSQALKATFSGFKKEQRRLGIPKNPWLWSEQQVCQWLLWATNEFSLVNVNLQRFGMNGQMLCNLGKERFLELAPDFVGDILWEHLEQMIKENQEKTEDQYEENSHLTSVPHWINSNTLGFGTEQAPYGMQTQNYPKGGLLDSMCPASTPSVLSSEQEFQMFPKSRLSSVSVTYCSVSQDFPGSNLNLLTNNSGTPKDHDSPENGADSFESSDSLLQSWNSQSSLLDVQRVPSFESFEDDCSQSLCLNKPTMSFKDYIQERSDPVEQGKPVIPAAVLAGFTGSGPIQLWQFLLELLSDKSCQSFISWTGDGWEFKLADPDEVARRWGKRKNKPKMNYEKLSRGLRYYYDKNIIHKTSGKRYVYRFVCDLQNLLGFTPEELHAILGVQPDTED
Summary of the method: as §1

SPDEF = target: T9, SPDEF (Homo sapiens, UniProt O95238 1-335); conditions: protein: recombinant; tags: N-terminal GST; dsDNA, one strand shown
T9 sequence: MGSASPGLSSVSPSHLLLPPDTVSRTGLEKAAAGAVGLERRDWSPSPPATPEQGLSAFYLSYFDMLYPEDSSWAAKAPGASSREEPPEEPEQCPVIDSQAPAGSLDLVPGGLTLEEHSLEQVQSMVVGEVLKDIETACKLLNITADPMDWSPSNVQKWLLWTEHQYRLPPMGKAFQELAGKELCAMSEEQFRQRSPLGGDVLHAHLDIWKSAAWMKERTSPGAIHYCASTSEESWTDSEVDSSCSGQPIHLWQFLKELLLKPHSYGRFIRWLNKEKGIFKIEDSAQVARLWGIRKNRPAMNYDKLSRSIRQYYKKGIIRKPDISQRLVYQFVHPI
Summary of the method: as §1

ETV7 = target: T10, ETV7 (Homo sapiens, UniProt Q9Y603 1-341); conditions: protein: recombinant; tags: N-terminal GST; dsDNA, one strand shown
T10 sequence: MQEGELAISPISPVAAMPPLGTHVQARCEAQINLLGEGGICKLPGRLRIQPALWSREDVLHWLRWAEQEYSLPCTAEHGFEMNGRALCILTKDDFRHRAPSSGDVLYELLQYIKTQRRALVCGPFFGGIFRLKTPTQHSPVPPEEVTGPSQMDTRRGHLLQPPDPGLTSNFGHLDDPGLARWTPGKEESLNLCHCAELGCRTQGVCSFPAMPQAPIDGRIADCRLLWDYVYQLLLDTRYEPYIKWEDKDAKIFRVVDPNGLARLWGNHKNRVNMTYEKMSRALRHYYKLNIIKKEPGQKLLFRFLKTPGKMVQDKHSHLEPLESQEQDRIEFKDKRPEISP
Summary of the method: as §1

ELF5 = target: T11, ELF5 (Homo sapiens, UniProt Q9UKW6-2 1-255); conditions: protein: recombinant; tags: N-terminal GST; dsDNA, one strand shown
T11 sequence: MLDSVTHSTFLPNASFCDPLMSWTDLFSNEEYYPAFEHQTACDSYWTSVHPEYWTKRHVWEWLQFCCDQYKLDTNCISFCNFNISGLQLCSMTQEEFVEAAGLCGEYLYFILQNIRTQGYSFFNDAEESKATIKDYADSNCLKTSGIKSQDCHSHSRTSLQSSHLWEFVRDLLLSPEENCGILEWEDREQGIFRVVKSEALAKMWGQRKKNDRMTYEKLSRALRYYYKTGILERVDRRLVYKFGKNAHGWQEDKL
Summary of the method: as §1

ETV3 = target: T12, ETV3 (Homo sapiens, UniProt P41162-2 1-143); conditions: protein: recombinant; tags: N-terminal GST; dsDNA, one strand shown
T12 sequence: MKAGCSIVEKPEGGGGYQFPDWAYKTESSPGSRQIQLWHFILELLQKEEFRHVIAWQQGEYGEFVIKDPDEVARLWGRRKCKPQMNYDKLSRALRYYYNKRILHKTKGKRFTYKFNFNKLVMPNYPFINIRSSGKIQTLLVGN
Summary of the method: as §1

ETV6 = ETV6 (Homo sapiens, UniProt P41212 1-452); conditions: protein: recombinant; tags: N-terminal GST; dsDNA, one strand shown
Sequence of ETV6 (P41212 whole entry): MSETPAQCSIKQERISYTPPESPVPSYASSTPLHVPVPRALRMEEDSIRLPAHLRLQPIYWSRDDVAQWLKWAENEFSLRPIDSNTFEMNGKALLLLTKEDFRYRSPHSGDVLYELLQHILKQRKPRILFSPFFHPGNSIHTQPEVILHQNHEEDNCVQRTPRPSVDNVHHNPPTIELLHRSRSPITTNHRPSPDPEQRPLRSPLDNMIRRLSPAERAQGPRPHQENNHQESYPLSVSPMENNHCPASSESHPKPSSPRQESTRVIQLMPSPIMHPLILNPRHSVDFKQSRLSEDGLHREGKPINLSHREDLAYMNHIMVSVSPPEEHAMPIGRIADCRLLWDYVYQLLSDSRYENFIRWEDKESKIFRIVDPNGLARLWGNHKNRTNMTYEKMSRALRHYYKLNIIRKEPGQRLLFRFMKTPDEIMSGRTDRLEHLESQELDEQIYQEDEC
Summary of the method: as §1

GTGTTC
binding signal (FEV): 1.08 fold enrichment (6-mer frequency, TF over GST control)
binding signal (ETV5): 1.14 fold enrichment (6-mer frequency, TF over GST control)
binding signal (HSF1): 1.12 fold enrichment (6-mer frequency, TF over GST control)
binding signal (SPIC): 1.36 fold enrichment (6-mer frequency, TF over GST control)
binding signal (ELF4): 1.12 fold enrichment (6-mer frequency, TF over GST control)
binding signal (ELK4): 1.25 fold enrichment (6-mer frequency, TF over GST control)
binding signal (ETV2): 1.15 fold enrichment (6-mer frequency, TF over GST control)
binding signal (ELF3): 1.19 fold enrichment (6-mer frequency, TF over GST control)
binding signal (ETV1): 1.14 fold enrichment (6-mer frequency, TF over GST control)
binding signal (ERF): 1.19 fold enrichment (6-mer frequency, TF over GST control)
binding signal (ETV3L): 1.14 fold enrichment (6-mer frequency, TF over GST control)
binding signal (ETS2): 1.17 fold enrichment (6-mer frequency, TF over GST control)
binding signal (SPDEF): 1.34 fold enrichment (6-mer frequency, TF over GST control)
binding signal (ETV7): 1.11 fold enrichment (6-mer frequency, TF over GST control)
binding signal (ELF5): 1.34 fold enrichment (6-mer frequency, TF over GST control)
binding signal (ETV3): 1.05 fold enrichment (6-mer frequency, TF over GST control)
binding signal (ETV6): 1.09 fold enrichment (6-mer frequency, TF over GST control)
